Structures are written as SMILES. This is part of a sample that, as a whole, favours compounds with a hit. Of some 79,000 tested, about 15% had one in any assay. A number with no mark means an inactive call. Calls of active or inactive are those of the source. Rule as the data show it: active = growth inhibition above about 70%; inactive = the rest.

Our source for the growth inhibition values is PubChem BioAssay (NCI).

The nature of assay [1]: NCI Yeast Anticancer Drug Screen. Data for the rad50 strain (AID 155).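 Also: 0% = growth of vehicle-only cultures of the same strain.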 Conditions: S. cerevisiae rad50 strain growth inhibition, active compounds read high. The method, boiled down: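 Compounds were tested on a yeast strain with an engineered DNA damage repair alteration; the reported value is growth inhibition normalised to vehicle treatment.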
Assay [2] is described as follows: NCI Yeast Anticancer Drug Screen. Data for the mec2-1 strain (AID 157). Conditions: S. cerevisiae mec2-1 strain, active compounds read high. The method, boiled down:
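Mutant yeast (mec2-1) grown with compound; growth inhibition relative to vehicle control reported.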

A short description of assay [3]: NCI Yeast Anticancer Drug Screen. Data for the sgs1 mgt1 strain (AID 161).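 Also: 0% = growth of cultures given vehicle only.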 Conditions: S. cerevisiae sgs1 mgt1 strain, active compounds read high. The method in brief:
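Yeast cells carrying a defined DNA-repair defect were exposed to test compounds. Growth inhibition was measured relative to vehicle-treated controls.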

Assay [4] is described as follows: NCI Yeast Anticancer Drug Screen. Data for the cln2 rad14 strain (AID 165).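 Also: 0% = growth equal to vehicle treated cultures.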 The following applies: S. cerevisiae cln2 rad14 strain, active compounds read high. The method in brief:
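Readout is yeast growth inhibition versus vehicle-treated controls, using a strain with cln2 and rad14 alterations exposed to compound.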

Assay [5] is described as follows: NCI Yeast Anticancer Drug Screen. Data for the bub3 strain (AID 167). Conditions: S. cerevisiae bub3 mutant strain, active compounds read high. The method in brief:
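Growth of a checkpoint-deficient yeast mutant is measured after compound exposure. Values represent inhibition relative to vehicle.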

Assay [6] in a line: NCI Yeast Anticancer Drug Screen. Data for the mlh1 rad18 strain (AID 175). Conditions: S. cerevisiae mlh1 rad18 strain growth inhibition, active compounds read high. The method, boiled down:
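Genetically defined yeast (DNA repair-deficient) exposed to compounds; growth inhibition determined relative to vehicle.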

[7] abbreviates: at 5.0 µM (retest, dose inferred, filed as 0.5).
Where [8] appears, read: at 50.0 µM (retest, dose inferred, filed as 5.0).

With `Nc1c(Cl)nc(C(F)(F)F)nc1NCc1ccccc1`, the growth inhibition in assay [1] (setting [7]) is 60%; in assay [1] (setting [8]), 99% (active); in assay [1] (at 50.0 µM), 39.7%; in assay [2] (setting [7]), 99% (active); in assay [2] (setting [8]), 99% (active); in assay [2] (at 50.0 µM), 8.25%. The growth inhibition was 97% (active) in assay [3] (setting [7]); 99% (active) in assay [3] (setting [8]); 1.45% in assay [3] (at 50.0 µM); 99% (active) in assay [4] (setting [7]); 99% (active) in assay [4] (setting [8]); -48.1% in assay [4] (at 50.0 µM). Moreover, the growth inhibition was 99% (active) in assay [5] (setting [7]); 99% (active) in assay [5] (setting [8]); 23.7% in assay [5] (at 50.0 µM); 91% (active) in assay [6] (setting [7]); 99% (active) in assay [6] (setting [8]); 5.35% in assay [6] (at 50.0 µM).

For `CO/C(=N\N=C(/c1ccccc1)C(F)(F)F)c1ccncc1`, the growth inhibition in assay [1] (setting [7]) is 44%; in assay [1] (setting [8]) it was 75% (active); in assay [1] (at 50.0 µM) it was 45%; in assay [2] (setting [7]) it was 0%; in assay [2] (setting [8]), 58%; in assay [2] (at 50.0 µM) it was 62.6%. The growth inhibition in assay [3] (setting [7]) was 15%; in assay [3] (setting [8]) it was 76% (active); in assay [3] (at 50.0 µM), 71.8% (active); in assay [4] (setting [7]) it was 25%; in assay [4] (setting [8]), 52%; in assay [4] (at 50.0 µM), 44.5%. Also, the growth inhibition in assay [5] (setting [7]) was 2%; in assay [5] (setting [8]) it was 79% (active); in assay [5] (at 50.0 µM) it was 75.2% (active); in assay [6] (setting [7]) it was 0%; in assay [6] (setting [8]), 66%; in assay [6] (at 50.0 µM) it was 65%.

As to `O=C(O)/C=C/c1ccc2c(c1)CC1(Cc3ccccc3C1)C2`, the growth inhibition in assay [1] (setting [7]) was 27%; in assay [1] (setting [8]) it was 82% (active); in assay [1] (at 50.0 µM), 45.6%; in assay [2] (setting [7]), 40%; in assay [2] (setting [8]) it was 90% (active); in assay [2] (at 50.0 µM) it was 66.2%. For the same compound, the growth inhibition in assay [3] (setting [7]) was 84% (active); in assay [3] (setting [8]) it was 87% (active); in assay [3] (at 50.0 µM) it was 73% (active); in assay [4] (setting [7]), 64%; in assay [4] (setting [8]), 93% (active); in assay [4] (at 50.0 µM) it was 83.3% (active). In addition, the growth inhibition in assay [5] (setting [7]) was 85% (active); in assay [5] (setting [8]), 92% (active); in assay [5] (at 50.0 µM), 78.5% (active); in assay [6] (setting [7]) it was 67%; in assay [6] (setting [8]) it was 88% (active); in assay [6] (at 50.0 µM), 80% (active).

With `Cc1ccc(N2C(N)=C(C#N)C(C#N)(C#N)C2c2ccccc2)cc1` (stereo not given), the growth inhibition in assay [1] (setting [7]) was 22%; in assay [1] (setting [8]) it was 70% (active); in assay [1] (at 50.0 µM), 31.1%; in assay [2] (setting [7]) it was 26%; in assay [2] (setting [8]) it was 82% (active); in assay [2] (at 50.0 µM), 38.1%. The growth inhibition in assay [3] (setting [7]) was 20%; in assay [3] (setting [8]), 51%; in assay [3] (at 50.0 µM) it was 55%; in assay [4] (setting [7]) it was 14%; in assay [4] (setting [8]) it was 41%; in assay [4] (at 50.0 µM), 24.4%. Besides, the growth inhibition was 25% in assay [5] (setting [7]); 50% in assay [5] (setting [8]); 64.7% in assay [5] (at 50.0 µM); 25% in assay [6] (setting [7]); 88% (active) in assay [6] (setting [8]); 90.5% (active) in assay [6] (at 50.0 µM).

For the compound `COc1ccc(CN2COc3c(cc(Cl)c4cccnc34)C2)cc1`, the growth inhibition is 6% in assay [1] (setting [7]); 98% (active) in assay [1] (setting [8]); 99.5% (active) in assay [1] (at 50.0 µM); -2% in assay [2] (setting [7]); 91% (active) in assay [2] (setting [8]); 99.6% (active) in assay [2] (at 50.0 µM). Besides, the growth inhibition in assay [3] (setting [7]) was 1%; in assay [3] (setting [8]) it was 98% (active); in assay [3] (at 50.0 µM), 99.7% (active); in assay [4] (setting [7]) it was 4%; in assay [4] (setting [8]), 99% (active); in assay [4] (at 50.0 µM) it was 99.2% (active). The growth inhibition in assay [5] (setting [7]) is -2%; in assay [5] (setting [8]), 99% (active); in assay [5] (at 50.0 µM) it was 99.4% (active); in assay [6] (setting [7]), 8%; in assay [6] (setting [8]), 99% (active); in assay [6] (at 50.0 µM), 99.5% (active).

Turning to `c1csc(-c2nccc3c2[nH]c2ccccc23)c1`, the growth inhibition in assay [1] (setting [7]) was -18%; in assay [1] (setting [8]) it was 92% (active); in assay [1] (at 50.0 µM), 88% (active); in assay [2] (setting [7]) it was -17%; in assay [2] (setting [8]), 94% (active); in assay [2] (at 50.0 µM), 92.8% (active). In addition, the growth inhibition in assay [3] (setting [7]) is -29%; in assay [3] (setting [8]), 95% (active); in assay [3] (at 50.0 µM) it was 90.2% (active); in assay [4] (setting [7]), -13%; in assay [4] (setting [8]) it was 83% (active); in assay [4] (at 50.0 µM) it was 91% (active). The growth inhibition in assay [5] (setting [7]) was -42%; in assay [5] (setting [8]) it was 97% (active); in assay [5] (at 50.0 µM), 91.3% (active); in assay [6] (setting [7]), -19%; in assay [6] (setting [8]), 94% (active); in assay [6] (at 50.0 µM), 86.7% (active).

Take `COc1ccccc1C(=O)c1ccc2ccccc2c1`: the growth inhibition in assay [1] (setting [7]) is -3%; in assay [1] (setting [8]), 71% (active); in assay [1] (at 50.0 µM), 47.2%; in assay [2] (setting [7]), -10%; in assay [2] (setting [8]) it was 85% (active); in assay [2] (at 50.0 µM), 73% (active). Further, the growth inhibition is 0% in assay [3] (setting [7]); 83% (active) in assay [3] (setting [8]); 61.8% in assay [3] (at 50.0 µM); -6% in assay [4] (setting [7]); 9% in assay [4] (setting [8]); -17.1% in assay [4] (at 50.0 µM). The growth inhibition was 3% in assay [5] (setting [7]); 74% (active) in assay [5] (setting [8]); 83.6% (active) in assay [5] (at 50.0 µM); -15% in assay [6] (setting [7]); 55% in assay [6] (setting [8]); 42.3% in assay [6] (at 50.0 µM).

Consider `CSC(=S)N/N=C(C)/C=C/c1ccccc1`, for which the growth inhibition in assay [1] (setting [7]) was 9%; in assay [1] (setting [8]), 98% (active); in assay [1] (at 50.0 µM), 98.2% (active); in assay [2] (setting [7]), 14%; in assay [2] (setting [8]), 98% (active); in assay [2] (at 50.0 µM), 98.5% (active). In addition, the growth inhibition was 25% in assay [3] (setting [7]); 98% (active) in assay [3] (setting [8]); 97.7% (active) in assay [3] (at 50.0 µM); -10% in assay [4] (setting [7]); 94% (active) in assay [4] (setting [8]); 97.8% (active) in assay [4] (at 50.0 µM). Besides, the growth inhibition is 13% in assay [5] (setting [7]); 98% (active) in assay [5] (setting [8]); 97.4% (active) in assay [5] (at 50.0 µM); 20% in assay [6] (setting [7]); 93% (active) in assay [6] (setting [8]); 95.3% (active) in assay [6] (at 50.0 µM).

For the compound `Cn1cnc(=S)c2[nH]cnc21`, the growth inhibition in assay [1] (setting [7]) was -1%; in assay [1] (setting [8]), -2%; in assay [1] (at 50.0 µM), 10.9%; in assay [2] (setting [7]) it was -3%; in assay [2] (setting [8]) it was -4%; in assay [2] (at 50.0 µM), -0.45%. Besides, the growth inhibition is -2% in assay [3] (setting [7]); -5% in assay [3] (setting [8]); -4.55% in assay [3] (at 50.0 µM); -2% in assay [4] (setting [7]); -4% in assay [4] (setting [8]); 59.6% in assay [4] (at 50.0 µM). Further, the growth inhibition was 0% in assay [5] (setting [7]); -5% in assay [5] (setting [8]); -8.5% in assay [5] (at 50.0 µM); -4% in assay [6] (setting [7]); -1% in assay [6] (setting [8]); 4.05% in assay [6] (at 50.0 µM).

In the case of `COc1ccc(C(CN2CCOCC2)C(C)=O)cc1OC` (stereo not given), the growth inhibition in assay [1] (setting [7]) is 7%; in assay [1] (setting [8]), 81% (active); in assay [1] (at 50.0 µM), 72.4% (active); in assay [2] (setting [7]) it was 12%; in assay [2] (setting [8]), 93% (active); in assay [2] (at 50.0 µM), 70.1% (active). For the same compound, the growth inhibition in assay [3] (setting [7]) is 13%; in assay [3] (setting [8]), 85% (active); in assay [3] (at 50.0 µM), 88.5% (active); in assay [4] (setting [7]), 7%; in assay [4] (setting [8]), 40%; in assay [4] (at 50.0 µM), 23.6%. Also, the growth inhibition was 10% in assay [5] (setting [7]); 92% (active) in assay [5] (setting [8]); 69.7% in assay [5] (at 50.0 µM); 5% in assay [6] (setting [7]); 93% (active) in assay [6] (setting [8]); 87.2% (active) in assay [6] (at 50.0 µM).
